This is a sample that favours compounds with a hit; in the whole collection about 3.5% have one here.
Pf apPOL block – Pf-apPOL DNA polymerase inhibition | Recombinant Pf-apPOL, molecular beacon fluorescence, 1.5 h | inhibition, % at 10 µM | 210,000 tested, 0.25% active | AID 1794808
mHTT CaM bind – disrupts binding of mutant huntingtin to calmodulin. AlphaScreen His-mHTT/GST-CaM binding, luminescence. 190,000 tested, 3.6% active. inhibition, % at 15 µM. AID 1671202
Numbers stand for hits; 0 = inactive; - = not tested or not shown; ! = not confirmed by another sample. No stated cut-off is given here; in the data, active means inhibition above about 50%; inactive means the rest.

SMILES	Pf apPOL block	mHTT CaM bind
COc1ccc(-c2nc3n(n2)C(c2ccc(OC)cc2)C2=C(CCCC2=O)N3)cc1 (stereo not drawn)	0	0
CSc1nnc2c(n1)OC(c1cc3c(cc1[N+](=O)[O-])OCO3)N(C(C)=O)c1ccccc1-2 (stereo not drawn)	0	0
CC1=C(C(=O)Nc2ccc(C)cc2C)C(c2ccc(Cl)cc2)n2ncnc2N1 (stereo not drawn)	0	0
CCCC(=O)NC(c1cccc(F)c1)c1ccc2cccnc2c1O (stereo not drawn)	0	100
COc1ccc(NC(NC(=O)c2cccc(Cl)c2)C(Cl)(Cl)Cl)cc1 (stereo not drawn)	0	65.0
O=C(Cc1ccc(F)cc1)N1CCc2nc[nH]c2C1	0	0
COc1cccc(-n2nc(C(=O)N3CCOCC3)c3ccccc3c2=O)c1	0	0
Cc1ccc2oc(-c3cc(NC(=O)c4ccc(Cl)cc4Cl)ccc3O)nc2c1	0	0
CC1(C)CC(=O)c2c(C(=O)O)coc2C1	0	0
COc1ccc(-c2c3c(=O)n(C)c(=O)n(C)c3cn2-c2cc(C)c(C)cc2N)cc1	68	0
COc1ccc(S(=O)(=O)N2CCC(Cc3nc4cccnc4n3C(C)C)C2)cc1Cl (stereo not drawn)	0	0
O=C(Cn1nc2c(N3CCOCC3)nccn2c1=O)N1CCN(c2ccccc2F)CC1	0	0
COc1ccc(-c2csc(Nc3ccc(C(=O)O)cc3)n2)cc1	0	0
O=C(NCCCN1CCOCC1)c1cc2nc(-c3cccs3)cc(C(F)(F)Cl)n2n1	0	0
COc1ccc(-n2nc3c(c2NC(=O)/C=C/c2ccc(OC)c(OC)c2)CSC3)cc1	78.3	0
O=C(CN1CCCCC1)N1N=C(c2ccccc2)CC1c1ccc2c(c1)OCO2 (stereo not drawn)	0	0
COc1ccccc1C1=NN(C(=O)CN2CCOCC2)C(c2ccc(C)cc2)C1 (stereo not drawn)	0	0
Cc1cc(C)c(NC(=O)COc2ccc(C)cc2Br)c(Cl)c1	0	0
Cc1ccc([N+](=O)[O-])cc1S(=O)(=O)Nc1cccc(Cl)c1Cl	0	0
O=C(Nc1cccc(Cl)c1)c1cc(S(=O)(=O)NCCc2ccc(Cl)cc2)ccc1F	0	80
COC(CNC(=O)c1cc(S(=O)(=O)N2CCC3(CC2)OCCO3)ccc1F)OC	0	0
CCc1ccc(C(=O)N2CC3CN(S(=O)(=O)c4cccc(C)c4)CC(C2)O3)cc1	0	65
O=C(c1ccc(Br)o1)N1CCN(c2ccc(Cl)cc2[N+](=O)[O-])CC1	0	0
O=C(c1ccc(OCC2CCCN(C(=O)c3cccc(Cl)c3)C2)cc1)N1CCCC1 (stereo not drawn)	0	0
O=C(NCCc1c[nH]c2ccccc12)C1CCN(c2ccncc2)CC1	0	0
SMILES	Pf apPOL block	mHTT CaM bind
Cn1cnc2ccc(-c3noc(CCc4c[nH]c5ccccc45)n3)cc21	0	76.2
CCSc1nnc(NC(=O)c2cnccn2)s1	0	0
O=C(CN1CCOCC1)N1CCCC2(C1)Nc1ccccc1NC2=NCc1ccccc1 (stereo not drawn)	0	91.5
O=C(Nc1ccc(Cl)c(Cl)c1)c1ccc(F)c(S(=O)(=O)NCCc2ccccc2)c1	0	71
CCn1cc2c(c1-c1ccccc1)c(=O)n(C)c(=O)n2C	0	0
O=C(c1noc2c1CCCCC2)N1CCN(c2ccccc2F)CC1	0	0
COc1ccccc1NC(=O)Nc1cccc2cccnc12	0	0
COc1cc(O)c(C(CC(=O)N2CCN(c3ccccc3)CC2)c2ccc3c(c2)OCO3)c(OC)c1 (stereo not drawn)	0	62
COc1ccc(CN2CCc3nc(Nc4ccc(F)cc4F)ncc3C2)c(OC)c1OC	0	53.4
CN(C)c1nc(N2CCN(C3CCCCC3)CC2)nc2c1CNCC2	0	0
COc1ccccc1CN1COc2ccc3c(c2C1)OC(=Cc1cc(OC)c(OC)c(OC)c1)C3=O	0	0
CN(C)c1ccc(N2CCC(C(=O)NCCc3c[nH]c4ccccc34)CC2)nn1	0	96.4
O=C(c1cccc(Cl)c1)N1CCN(c2ccccc2)CC1	0	0
CCOc1ccc(S(=O)(=O)N=C2C=C(Nc3ccc(O)cc3)C(=O)c3ccccc32)cc1	0	94
O=C(CNC(=O)c1cccc2ccccc12)Nc1ccccc1F	0	0
CC(=O)c1ccc(NC(=O)Cn2c(-c3cncs3)nc3ccccc32)cc1	0	0
COc1ccc2c(c1)N1CCN(c3ccccc3OC)CC1C(C(=O)NC1CC1)C2 (stereo not drawn)	0	58.7
COc1ccc(OC)c(S(=O)(=O)c2ccc([N+](=O)[O-])cc2Cl)c1	0	-
Cc1ccc(Cl)cc1NC1=CC(=NS(=O)(=O)c2cccs2)c2ccccc2C1=O	0	79
COc1ccc2[nH]cc(CCNC(=O)C3CCc4nc(N5CCCC5)ncc4C3)c2c1 (stereo not drawn)	0	0
O=C(O)c1cc(-c2ccc(-c3c(-c4ccco4)noc3-c3ccccc3)cc2)nc2ccccc12	74.4	68.7
O=C1C=C(c2ccc(Cl)cc2)C(=O)N1c1ccccc1Cl	0	62.0
COc1ccc(-c2nc(NCc3ccccc3)c3ccccc3n2)cc1OC	0	0
CC(C)(C)C(=O)N1CCN(c2cc(Oc3ccc(F)c(F)c3)ncn2)CC1	0	0
O=C(NCc1ccc(F)cc1)c1ccc(N2CCN(c3ccccn3)CC2)c([N+](=O)[O-])c1	0	59
SMILES	Pf apPOL block	mHTT CaM bind
CCOc1ccccc1NC(=O)c1cccc(Cl)c1	0	0
COc1ccc(NC2=CC(=NS(=O)(=O)c3cc(C)ccc3C)c3ccccc3C2=O)cc1	0	0
Cc1cc(C2CCCN2C(=O)c2cccc(C#N)c2)no1 (stereo not drawn)	0	0
COc1ccc(-c2nc3ccccn3c2NC(=O)c2ccc(Cl)c([N+](=O)[O-])c2)cc1	0	0
O=C(CN1C(=O)C(c2ccccc2)=NC12CCCCC2)Nc1ccc(F)cc1	0	0
O=C(COc1ccccc1)Nc1nnc(CSc2ccccc2)o1	0	0
CCCC1N=C(c2cccc(OC)c2)CC(c2ccccc2O)N1 (stereo not drawn)	0	0
COC(=O)C(N)c1ccccc1C (stereo not drawn)	0	0
O=c1[nH]c2ccccc2nc1-c1ccccc1NCc1ccc(Cl)cc1Cl	0	0
O=C(Nc1ccc(C(F)(F)F)cc1)C(NS(=O)(=O)c1cccs1)c1ccccc1 (stereo not drawn)	0	84
CC(C)N1CCN(C(=O)c2nc3ccccn3c2-c2ccc(F)cc2)CC1	0	0
COc1ccc(-c2cc([C@H]3[C@@H]4C=CCC[C@@]4(C)C(=O)N3Cc3ccccc3)ccc2F)cc1OC	0	0
COc1ccc(O)c(C(=O)CC(=O)c2cccc(C)c2)c1	0	59
COc1ccc(-c2nnn(Cc3cccc(F)c3)n2)cc1OC	0	0
COc1ccc(C(=O)Nc2nc3c(s2)CCC3C(=O)NCc2ccccn2)cc1 (stereo not drawn)	0	0
O=C(Nc1cccc(-c2cn3ccccc3n2)c1)c1ccc([N+](=O)[O-])cc1	0	0
CC(=O)N1CCN(CC(=O)N2N=C(c3ccccc3)CC2c2ccccc2)CC1 (stereo not drawn)	0	0
CC(=O)c1c(-c2ccccc2)c2cc(Cl)ccc2[nH]c1=O	0	0
CCOc1ccccc1NC(=O)c1c(NCc2cccnc2)sc2c1CCCCC2	0	80.0
O=C1Nc2ccc(I)cc2C1=Cc1cc(Br)c(O)c(Br)c1	0	-
CCN1CCN(Cc2c(O)ccc3c2OC(=Cc2cc(Br)ccc2OC)C3=O)CC1	0	0
O=[N+]([O-])c1cc2c(cc1C1NN=C(c3ccccc3)S1)OCO2 (stereo not drawn)	0	52
COc1ccc(NC(N)=Nc2nc(C)cc(=O)[nH]2)cc1	0	0
O=C(c1cnc2sc3c(n2c1=O)CCCCC3)N1CCCC1	0	0
COc1ccc(C2C3=C(Nc4ncnn42)c2ccccc2OC3c2ccccc2Cl)cc1OC (stereo not drawn)	0	70
